Test results: PubChem BioAssay AID504652 (National Center for Advancing Translational Sciences (NCATS), 2011)
Values joined by “and” are separate entries in the source; they are usually repeats but may differ in a detail not shown here. Identical values can stand only once. Hit rate of the full screen: of about 360,000 compounds, about 11,000 (3.1%) were called active. Cut-off read from the data, not from the text of the source: active = activity change below about -30%; inactive = the rest. For the sample, actives were picked, then their nearest neighbours and some compounds at random. Square brackets hold non-standard residues; d marks the D form. Peptide text beside a SMILES is read from it. * marks the point of attachment. PhAc = O=C(Cc1ccccc1)*

Molecular target: D(1A) dopamine receptor (Homo sapiens) (UniProt P21728)
Sequence (P21728 whole entry, looked up): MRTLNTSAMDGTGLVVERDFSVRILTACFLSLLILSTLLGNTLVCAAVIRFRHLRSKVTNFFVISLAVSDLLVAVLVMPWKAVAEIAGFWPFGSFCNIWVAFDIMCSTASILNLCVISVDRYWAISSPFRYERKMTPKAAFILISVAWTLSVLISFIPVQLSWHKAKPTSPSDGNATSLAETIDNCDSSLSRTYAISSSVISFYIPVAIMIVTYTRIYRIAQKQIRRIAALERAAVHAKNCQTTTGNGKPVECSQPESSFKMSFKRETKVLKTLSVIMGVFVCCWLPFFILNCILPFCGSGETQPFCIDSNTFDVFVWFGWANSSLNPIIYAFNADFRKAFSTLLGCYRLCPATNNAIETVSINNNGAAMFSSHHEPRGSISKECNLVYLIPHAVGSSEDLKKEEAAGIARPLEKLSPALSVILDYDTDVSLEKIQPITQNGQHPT
Assay: Antagonist of Human D 1 Dopamine Receptor: qHTS
Conditions: HEK293 TREx D1 cells, calcium flux, dopamine EC80; at 10 µM; hits give low values
Method in brief: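 HEK293 T-REx cells expressing inducible, force-coupled D1 receptor; no-wash Ca dye, 30–90 min RT. Cmpd → 180 s read at 1 Hz → EC80 DA → 180 s read.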
% is set by controls: 0 for no effect and ±100 for the full control effect.

Activity change, negative = inhibition, active:
Cc1ccc(NS(=O)(=O)c2cn(C)c(=O)n(C)c2=O)c(C)c1 -34.8%
CCN(c1ccccc1)S(=O)(=O)c1cccc(C(=O)NCc2ccccc2CN2CCOCC2)c1 -31.4%
N#C/C(=C\N1CCOCC1)S(=O)(=O)c1ccc(Cl)cc1 -41.8%
COc1ccc(OCCCn2c(C3CC(=O)N(c4ccc(F)cc4)C3)nc3ccccc32)cc1 (stereo not given) -46.1%
Cc1nc(CNS(=O)(=O)c2ccc(Oc3ccccc3)cc2)cs1 -42.6%
CC1CCN(S(=O)(=O)c2ccc3c(ccn3CCC(=O)NCc3ccc(N(C)C)cc3)c2)CC1 -72.7%
CCN(CC)S(=O)(=O)c1ccc(N2CCCC2)c(NS(=O)(=O)c2cccs2)c1 -40.2%
O=C(NCc1ccco1)c1sc2cccc(F)c2c1Cl -46.1%
COC(=O)[C@]1(C)N[C@H](c2ccc(-c3ccc(Cl)c(Cl)c3)cc2)[C@@H]2C(=O)N(C)C(=O)[C@@H]21 -31.4%
NC(=O)C[C@@H]1NC(=O)CNC(=O)c2cc([N+](=O)[O-])cc(I)c2NCCC(C(N)=O)NC1=O (stereo not given in full) -30.2%
O=C1/C(=C/c2ccc(F)cc2)SC(=S)N1CCCC(=O)N1CCCCC1CCO (stereo not given) -30.8%
CC(C)c1ccc(NC(=S)NC2CC3C=CC2C3)cc1 (stereo not given) -34.1%
CCc1sc(C(=O)N2CCN(CC(=O)Nc3cccc(F)c3)CC2)cc1C -30.4%
CC(=O)NC1=NN(C(C)=O)C(C)(CCS(=O)(=O)c2ccc(Cl)c(Cl)c2)S1 (stereo not given) -39.7%
CCC(C(=O)OCC(=O)Nc1ccc(C(=O)Nc2ccc(OC)cc2)cc1)c1ccccc1 (stereo not given) -57.6%

Activity change, negative = inhibition, inactive:
COc1cc(CNCCSc2nnnn2C)ccc1OCc1c(F)cccc1Cl -17.9%
Cc1ccc(NC(=O)c2cn3c4c(ccc(Cl)c4c2=O)OC(C)C3)cc1C (stereo not given) -1.66%
CCOc1ccccc1NC(=O)CSc1ncc(S(=O)(=O)c2ccc(C(C)(C)C)cc2)c(=O)[nH]1 10.4%
CC(=O)c1ccc(NC(c2ccc(F)cc2)c2nnc(-c3ccccc3)o2)cc1 (stereo not given) -24.1%
COc1cccc(CNC(=O)CCC(=O)N2CC3CCCN3c3ccccc32)c1 (stereo not given) -1.97%
CC(=O)O[C@H]1CC[C@@]2(C)[C@@H](CC[C@@H]3[C@@H]2CC[C@]2(C)[C@@H](C(C)(C)O)C[C@@H]32)C1 -15.9%
CC(C)C[C@@H](NC(=O)[C@H]1CCCN1C(=O)Cc1ccccc1)C(N)=O (PhAc-[dP]-[dL]-NH2) 30%
Cc1ccc(C2c3[nH]c4ccccc4c3CCN2C(=O)c2cccc(C)c2)cc1 (stereo not given) -0.549%
CCCn1c2ccccc2c2cnn(CC(=O)N3CCCC(C(=O)OCC)C3)c(=O)c21 (stereo not given) 13.4%
O=S(=O)(Oc1ccccc1C(=S)N1CCOCC1)c1ccc(Cl)cc1 -1.41%
CCCS(=O)(=O)c1ncc(Cl)c(C(=O)Nc2scc(-c3ccccc3)c2C(=O)OCC)n1 -10.7%
OCCC1CN(Cc2cnc(-c3ccccc3)s2)CCN1CCc1ccccc1 (stereo not given) -3.13%
CCC(CC)c1nn2cc(-c3ccccc3)nc2s1 14.7%
Cc1cccc(NC(=O)c2nnn(CC(=O)Nc3ccc(C(C)C)cc3)c2N)c1C 5.98%
O=C(Nc1cc(Cl)cc(Cl)c1)c1ccc2c(c1)N(Cc1cccc(Cl)c1)C(=O)c1ccccc1S2=O (stereo not given) -24%
COc1cc(OC)c(C2C=C(C(=O)O)Nc3ncnn32)cc1OC (stereo not given) 4.4%
Cc1nc2cc(NC(=O)Nc3cccc(F)c3)ccc2n1C -4.15%
CCOC(=O)C1=C(CCc2ccccc2)NC(=O)NC1c1ccc2ccccc2c1 (stereo not given) 13.1%
Cc1ccc(S(=O)(=O)c2nc(-c3ccco3)oc2SCC(=O)Nc2ccc(F)cc2)cc1 -3.5%
CCN(CC)S(=O)(=O)c1nnc(NC(=O)COc2ccccc2Cl)s1 1.29%
O=S(=O)(c1ccc2c(c1)OCCCO2)N1CCN(S(=O)(=O)c2c(F)cccc2F)CC1 -7.05%
CCOc1ccccc1C(=O)NCc1ccc2c(c1)CCN2C(=O)c1ccc(F)cc1 -20.6%
O=C1/C(=C/c2ccc(F)cc2)SC(=S)N1NS(=O)(=O)c1ccccc1 -4.82%
CCOCCCNC(=O)c1ccc2nc(CCc3ccccc3)oc2c1 -1.1%
Cc1cc(Cl)ccc1NC(=O)Cc1ccc(NC(=O)N2CCCCc3ccccc32)cc1 -3.59%
CC1CCCCN1CC(=O)N1CCCc2c1c(=O)oc1ccc(OCc3ccccc3)cc21 (stereo not given) 4.23%
Cc1ccccc1CSc1nc(-c2ccccc2)nc2c1Cc1c(CO)cnc(C)c1O2 -5.66%
CC(=O)Nc1ccc(NC(=O)CCCc2nc(-c3ccc(C(C)(C)C)cc3)no2)cc1 2.77%
Cc1cccc(N2CCN(c3ccc(C(=O)O)cc3NC(=O)c3ccccc3F)CC2C)c1 (stereo not given) 20.1%
COC(=O)COc1cccc2c(=O)n(CC(=O)NCCc3ccc(OC)c(OC)c3)ccc12 19.9%
O=C(O)C1CCCN1S(=O)(=O)c1ccc(Br)cc1 (stereo not given) -19.4%
CCOc1ccc(CN(C)C(=O)c2ccc(=O)[nH]c2)cc1 10.3%
CCc1cccc(NC(=O)CSc2nccn2C)c1 6.16%
COc1ccc(NC(=O)CSc2nnc(-c3nnn(-c4ccc(F)cc4)c3C)o2)cc1 -7.41%
CCOC(=O)c1ccc(NC(=O)Cn2cc(S(=O)(=O)Cc3ccccc3F)c3ccccc32)cc1 16.6%
COc1ccc(NC(=O)CCC(=O)Nc2cc(OC)c(NC(=O)c3ccco3)cc2OC)c(OC)c1 -3.66%
Cc1ccc(NC(=O)CSc2nc3c(c(=O)[nH]2)CN(Cc2ccc4c(c2)OCO4)CC3)cc1C 11.3%
CN(C(=O)CSc1nc2ccccc2n1Cc1ccccc1C#N)c1ccccc1 5.88%
COc1ccc(-c2cn3c(n2)sc2cc(C(=O)Nc4ccc(F)cc4)ccc23)cc1 -1.55%
O=C(c1ccc(Cl)c(Cl)c1)N1CCCC1 -10.9%
Cc1ccc(S(=O)(=O)N2[C@@H](c3cccc(Cl)c3)C(C(=O)O)=CC[C@H]2c2ccc(Cl)c(Cl)c2)cc1 -17.8%
COc1ccc(NC(=O)C(c2ccccc2)N2Cc3ccccc3C2=O)cc1 (stereo not given) -6.94%
Cc1ccccc1CNC(=O)c1cccc(NC(=O)c2nsc3ccccc23)c1 3.86%
Cn1c(C(=O)Nc2cccc(C(F)(F)F)c2)cc2c(=O)n3ccccc3nc21 -9.44%
NS(=O)(=O)c1ccc(NC(=O)COc2ccc(S(=O)(=O)NC3CCCCC3)cc2)cc1 9.54%
CCOc1cc(C(=O)NCCc2csc3nc(-c4ccc(C)cc4)nn23)cc(OCC)c1OCC 3.63%
CCCCC12CN3CC(C)(CN(C1)C3c1ccc(O)c(OC)c1)C2=O (stereo not given) 3.82%
Cc1ccccc1NC(=O)Cc1nc(COC(=O)c2cccnc2Cl)cs1 -12%
O=C1C(=O)N(CCCO)C(c2ccccc2)/C1=C(\O)c1ccc(Br)cc1 (stereo not given) -7%
CCOc1cccc(NC(=O)c2ccc(F)c(S(=O)(=O)N(CC)c3cccc(C)c3)c2)c1 16.1%
CCc1ccc(NC(=O)c2cc(S(=O)(=O)NC3CCCCCC3)ccc2F)cc1 1.8%
O=C(CSc1ncc(S(=O)(=O)c2ccc(Br)cc2)c(=O)[nH]1)Nc1ccc2c(c1)OCCO2 8%
COc1ccccc1CNc1ccc(-c2nc(-c3ccccc3C)no2)cc1[N+](=O)[O-] -10.5%
CC(=O)c1cc(C#N)c(SCC(=O)Nc2nccs2)nc1C 2.32%
CCN1CCCC1CNC(=O)c1cc2c(=O)n(C)c3ccccc3c2n1C (stereo not given) -10.7%
CC1CCN(c2ccc([N+](=O)[O-])cc2C(N)=O)CC1 -6.77%
Cc1cc(OCC(=O)NCC2(N(C)C)CCCCC2)cc(C)c1Cl 1.84%
CCc1ccc(NC(=O)Cn2c(=O)n(CCC(=O)NCc3ccc4c(c3)OCO4)c(=O)c3ccccc32)cc1 6.37%
COC(=O)CSc1nnc(NC(=O)CCc2ccccc2)s1 5.96%
O=C(CNC(=O)c1ccc(Cl)cc1Cl)OC(C(=O)Nc1cc(C(F)(F)F)ccc1Cl)c1ccccc1 (stereo not given) 6.17%
CCc1ccccc1NC(=O)CSc1nnc(-c2ccncc2)o1 7.4%
CCOc1ccc(-c2cc3c(=O)n(CC(=O)NCc4ccc(OC)cc4)ccn3n2)cc1 8.73%
CCCCN(CC)CCCNC(=O)Cn1ncc2c([nH]c3ccc(C)cc32)c1=O 3.23%
Nc1cc(N)nc(SCC(=O)Nc2cccc(S(=O)(=O)N3CCCCC3)c2)n1 -7.32%
CN(Cc1ccccc1)C(=O)c1cn(C)c2ccc(S(=O)(=O)N(C)C3CCCCC3)cc2c1=O -6.93%
COc1ccccc1C(=O)NC(CCSC)C(=O)N1CCN(C(C)=O)CC1 (stereo not given) -23.2%
Cc1ccccc1OCc1ccc(-c2nc(C#N)c(N3CCCCC3)o2)o1 2.09%
COc1cc(NC(=O)C2=CC(c3ccco3)=NS(=O)(=O)N2C)cc(OC)c1OC -11.3% and -11.4%
COc1cc(-n2c(C)nc3cc(C(=O)NCc4ccco4)ccc32)cc(OC)c1OC -14.8%
Cc1cc2c(cc1S(=O)(=O)CCC(=O)Nc1ccc(OC(F)(F)F)cc1)OCC(=O)N2 -0.986%
